Among the data in the OligoGym collection are sensor-assay potency score (higher = more potent) values, retold here.
Further: reference of the scale not given here.

The target of one assay is RILPL1. Put plainly: pooled miR-30 sensor sort-seq; sequence = guide strand. Conditions: shRNA.
Consider TTGGACTTGAGCTCGTTCCTCT, for which the sensor-assay potency score (higher = more potent) was -0.104. In turn, TCATCTATTAGAAACAGTGATA yielded a sensor-assay potency score (higher = more potent) of -1.01. Same read-out and setting: the same measure for TTAGAAACAGTGATAGCCCTGG: 0.299. As to TTTGGCTTAAAGAAGCTTGTGT, the sensor-assay potency score (higher = more potent) was found to be 0.806. Still for that read-out and setting: the value for TGAGAAGTTGACATCCTTGTGG was 0.201; that for TTCAGGGTGCATCTGCACCGAG was -0.831. Same read-out and setting: the same measure for TAAATAAACATTTCTTTAGAGT: -1.18; for TTGCGCTCCTTCTCGATGCGGT: -0.346; for TATTCGGTTTTCCTCTTCCATT: -1.63.

In turn, TTGTTTGTCCACCACCTCCTTC gave a sensor-assay potency score (higher = more potent) of -0.987. As for TCCTGCAGCAAGAACACCTTGG, the sensor-assay potency score (higher = more potent) is -0.555. The same measure, in the same setting: the value for TTGGCGCGGATCTCGTCGCGTT was -1.09.

The target of the next assay is RIMKLA. The assay is described as above. Conditions: shRNA.
For TAGCATTTGCCTCACACACCAC, the sensor-assay potency score (higher = more potent) is -0.761. Sequence TAGGAAGCCAACATTAGCATTT had a sensor-assay potency score (higher = more potent) of -1.24.

With TAATGTTGTAGCCAGGTTCGGG, the sensor-assay potency score (higher = more potent) is -0.494.

As for TAGTCCTCGCGGATGCGCCGGT, the sensor-assay potency score (higher = more potent) was -0.762. For the sequence TTGGACTCGACAGTCCTGGGAG, the sensor-assay potency score (higher = more potent) came to 0.0465.

As for TCACTGTCTGACTGCACTGAGG, the sensor-assay potency score (higher = more potent) is -1.83. On the same count and under the same terms, the value for ATCAATGCCACAGAAGTCCATG was -1.18; that for TTTCACTAGAGGTAGACCCACT was -0.539. In turn, TCACACACCACAAAGGAGCCAT yielded a sensor-assay potency score (higher = more potent) of 0.0799.

TTGATGGTATAGACGCTCTCTG displayed a sensor-assay potency score (higher = more potent) of -0.814. In turn, TGTCTGACTGCACTGAGGGTGT yielded a sensor-assay potency score (higher = more potent) of -0.858. Consider AAGCATAGAGCCTATGACCTGG, for which the sensor-assay potency score (higher = more potent) was determined as 0.485.

Another assay concerns the target RIN3. Described as above. Conditions: shRNA.
ATCTCCTGCAGCATCTCCGTGC showed a sensor-assay potency score (higher = more potent) of -0.98.

TTTGCCAACAACTGGAACCGGA came in with a sensor-assay potency score (higher = more potent) of -0.35. As for TTGCCAACAACTGGAACCGGAC, the sensor-assay potency score (higher = more potent) was -1.3. Take TTTGATGAGCTTCTCCAGGATG: the sensor-assay potency score (higher = more potent) is -0.966.

Regarding TAGATGAGTTTGCAGGTCTTGA, the sensor-assay potency score (higher = more potent) was -0.805. On the same count and under the same terms, the value for TTCCTTAATGGTGTATTCGAGC was -0.939; that for TTGAGCTGGGTCATCATGGTGC was 0.23; that for TATTCGAGCACCTCGGCCGAGC was -1.09. TAACTGGTTCTCCTTGAGCTGC: the sensor-assay potency score (higher = more potent) is -1.24.

Take TGTCTAGCTGCTTCTTGCCGGG: the sensor-assay potency score (higher = more potent) is -0.191. Consider TAAGTCTCTACTGACACAGTAG, for which the sensor-assay potency score (higher = more potent) is -0.266. Regarding TGTTTTGATGAGCTTCTCCAGG, the sensor-assay potency score (higher = more potent) is -1.05.

The next assay deals with RIT1. The description is as above. The conditions noted are these: shRNA.
The sequence TATAGTAGCGGTATGCAGCAGA returned a sensor-assay potency score (higher = more potent) of 0.384.

Regarding TAGCTGTTTGAGGTCTGACTTG, the sensor-assay potency score (higher = more potent) is -0.94. Sequence TACACCACCAGCACCCAGCATC gave a sensor-assay potency score (higher = more potent) of -0.912. Take TAGCCTCTTCCATACACTGTTT: the sensor-assay potency score (higher = more potent) was -0.898.
